Molecular target: PTGFRN
Test: pooled miR-30 sensor sort-seq; sequence = guide strand
Conditions: shRNA
Further: reference of the scale not given here.

Sequence	sensor-assay potency score (higher = more potent)
TTGAACATTTGTAGTGGCCTTG	-0.0806
TTAACCATTAAAAAGCTGCAGT	-0.442
TTGGAGAAGACATCCTTGCTTT	-0.201
TTTCTTTGCTAACATCCCGAAC	-1.24
TATTTTAGCGTCCAGTCCCCGT	-1.12
TTGGTCTGAAGGCTGGACGTTC	-0.683
TAAAACAACGCCATCCACCCGT	-0.0584

Molecular target: PTGFR
Test: as above
Conditions: shRNA

Sequence	sensor-assay potency score (higher = more potent)
TAACTAACTGAAATATTGCCAA	-0.195
TTGTAGAAACACCAGGTCCTCG	-0.683
TTGCACAACAATGAAACACCAA	0.0591
TTTAATGGAACTAAGCTCCCAA	0.844
TTTGTGACTCCAATACACCGCT	-0.161
TTGACTGGCAAGCTTATAGAGA	-0.966
TTTGATGTCTTCTGTGTTGTAG	0.583
TGCACAACAATGAAACACCAAG	-1.45
TCTGTGTTGTAGAAACACCAGG	-1.29
TTGTGTTTGAAAGAAGCGCAGC	-0.804
TTTTATAGTCTCGATGTCCAAG	-0.668
TTTGACAAATTTCAAAACCTGA	-0.803

Molecular target: PTH2R
Test: as above
Conditions: shRNA

Sequence	sensor-assay potency score (higher = more potent)
TAGTGCAATGCAATCGTCTGAA	-0.115
TAGAATATCATCTCCCTGCCTC	-0.315
TAGCTGCTAAGATCGGTGCTTG	-0.715
TATATTGTGATTTGTCCACAGA	-0.718
TAGAACTCTAACCGTATTCAGA	-0.533
TTTAGATCCTAATTGCTCCTAT	0.713
TTTGCCAGAGATAAGCACCATG	-0.588
TTAAGTAACACCTTAACTGAAT	-1.01
TTTCAGCACAAGGACAATCTGC	-0.513
TAAACTACTCCATTGACACTTG	-0.214
TAAGCTGTGCATAAAATCCCAT	-0.0361
TAAATAAACATCACAACAGCAA	-0.154

Molecular target: PTPN7
Test: as above
Conditions: shRNA

Sequence	sensor-assay potency score (higher = more potent)
TCTTGCCACACCATCTCCCAGA	-0.679
TAGTGGACACATTTCTCCTTGC	-0.219
TAGACAGACACGGCTCTGGGGA	-0.764
TAGAACAGGAAACTGAAGCTCA	0.0685
TTCTCCTCGGGCTTTCAGCTGT	-0.819
TCTTCTTCCAGTTGCTTGGGGC	-0.37
ATTGATGTAATCTCCGTCCTCC	0.571
TTGTCCTTACTGCTGCTGCTTC	-0.729
TTCTTCTTCCAGTTGCTTGGGG	0.0231

Source: the OligoGym collection
